Experimental data: the supplement of paper PMC11732987, “Enantioselective OTUD7B fragment discovery through chemoproteomics screening and high-throughput optimisation” (Communications Chemistry, 2025)

Experiments:
Assay in all cases: log2 ratio of Biotin-Ahx-Ub-VS probe labelling (fragment/DMSO); higher = less target engagement (more negative = stronger competition), active = hit call of the paper (q ≤ 0.05, log2 ratio ≤ -1)
Details in all cases: compound concentration: 200 uM; treatment time: 3 h
USP34 = USP34 (UniProt Q70CQ2)
USP34, sequence (Q70CQ2 whole entry, the tested form may be a part): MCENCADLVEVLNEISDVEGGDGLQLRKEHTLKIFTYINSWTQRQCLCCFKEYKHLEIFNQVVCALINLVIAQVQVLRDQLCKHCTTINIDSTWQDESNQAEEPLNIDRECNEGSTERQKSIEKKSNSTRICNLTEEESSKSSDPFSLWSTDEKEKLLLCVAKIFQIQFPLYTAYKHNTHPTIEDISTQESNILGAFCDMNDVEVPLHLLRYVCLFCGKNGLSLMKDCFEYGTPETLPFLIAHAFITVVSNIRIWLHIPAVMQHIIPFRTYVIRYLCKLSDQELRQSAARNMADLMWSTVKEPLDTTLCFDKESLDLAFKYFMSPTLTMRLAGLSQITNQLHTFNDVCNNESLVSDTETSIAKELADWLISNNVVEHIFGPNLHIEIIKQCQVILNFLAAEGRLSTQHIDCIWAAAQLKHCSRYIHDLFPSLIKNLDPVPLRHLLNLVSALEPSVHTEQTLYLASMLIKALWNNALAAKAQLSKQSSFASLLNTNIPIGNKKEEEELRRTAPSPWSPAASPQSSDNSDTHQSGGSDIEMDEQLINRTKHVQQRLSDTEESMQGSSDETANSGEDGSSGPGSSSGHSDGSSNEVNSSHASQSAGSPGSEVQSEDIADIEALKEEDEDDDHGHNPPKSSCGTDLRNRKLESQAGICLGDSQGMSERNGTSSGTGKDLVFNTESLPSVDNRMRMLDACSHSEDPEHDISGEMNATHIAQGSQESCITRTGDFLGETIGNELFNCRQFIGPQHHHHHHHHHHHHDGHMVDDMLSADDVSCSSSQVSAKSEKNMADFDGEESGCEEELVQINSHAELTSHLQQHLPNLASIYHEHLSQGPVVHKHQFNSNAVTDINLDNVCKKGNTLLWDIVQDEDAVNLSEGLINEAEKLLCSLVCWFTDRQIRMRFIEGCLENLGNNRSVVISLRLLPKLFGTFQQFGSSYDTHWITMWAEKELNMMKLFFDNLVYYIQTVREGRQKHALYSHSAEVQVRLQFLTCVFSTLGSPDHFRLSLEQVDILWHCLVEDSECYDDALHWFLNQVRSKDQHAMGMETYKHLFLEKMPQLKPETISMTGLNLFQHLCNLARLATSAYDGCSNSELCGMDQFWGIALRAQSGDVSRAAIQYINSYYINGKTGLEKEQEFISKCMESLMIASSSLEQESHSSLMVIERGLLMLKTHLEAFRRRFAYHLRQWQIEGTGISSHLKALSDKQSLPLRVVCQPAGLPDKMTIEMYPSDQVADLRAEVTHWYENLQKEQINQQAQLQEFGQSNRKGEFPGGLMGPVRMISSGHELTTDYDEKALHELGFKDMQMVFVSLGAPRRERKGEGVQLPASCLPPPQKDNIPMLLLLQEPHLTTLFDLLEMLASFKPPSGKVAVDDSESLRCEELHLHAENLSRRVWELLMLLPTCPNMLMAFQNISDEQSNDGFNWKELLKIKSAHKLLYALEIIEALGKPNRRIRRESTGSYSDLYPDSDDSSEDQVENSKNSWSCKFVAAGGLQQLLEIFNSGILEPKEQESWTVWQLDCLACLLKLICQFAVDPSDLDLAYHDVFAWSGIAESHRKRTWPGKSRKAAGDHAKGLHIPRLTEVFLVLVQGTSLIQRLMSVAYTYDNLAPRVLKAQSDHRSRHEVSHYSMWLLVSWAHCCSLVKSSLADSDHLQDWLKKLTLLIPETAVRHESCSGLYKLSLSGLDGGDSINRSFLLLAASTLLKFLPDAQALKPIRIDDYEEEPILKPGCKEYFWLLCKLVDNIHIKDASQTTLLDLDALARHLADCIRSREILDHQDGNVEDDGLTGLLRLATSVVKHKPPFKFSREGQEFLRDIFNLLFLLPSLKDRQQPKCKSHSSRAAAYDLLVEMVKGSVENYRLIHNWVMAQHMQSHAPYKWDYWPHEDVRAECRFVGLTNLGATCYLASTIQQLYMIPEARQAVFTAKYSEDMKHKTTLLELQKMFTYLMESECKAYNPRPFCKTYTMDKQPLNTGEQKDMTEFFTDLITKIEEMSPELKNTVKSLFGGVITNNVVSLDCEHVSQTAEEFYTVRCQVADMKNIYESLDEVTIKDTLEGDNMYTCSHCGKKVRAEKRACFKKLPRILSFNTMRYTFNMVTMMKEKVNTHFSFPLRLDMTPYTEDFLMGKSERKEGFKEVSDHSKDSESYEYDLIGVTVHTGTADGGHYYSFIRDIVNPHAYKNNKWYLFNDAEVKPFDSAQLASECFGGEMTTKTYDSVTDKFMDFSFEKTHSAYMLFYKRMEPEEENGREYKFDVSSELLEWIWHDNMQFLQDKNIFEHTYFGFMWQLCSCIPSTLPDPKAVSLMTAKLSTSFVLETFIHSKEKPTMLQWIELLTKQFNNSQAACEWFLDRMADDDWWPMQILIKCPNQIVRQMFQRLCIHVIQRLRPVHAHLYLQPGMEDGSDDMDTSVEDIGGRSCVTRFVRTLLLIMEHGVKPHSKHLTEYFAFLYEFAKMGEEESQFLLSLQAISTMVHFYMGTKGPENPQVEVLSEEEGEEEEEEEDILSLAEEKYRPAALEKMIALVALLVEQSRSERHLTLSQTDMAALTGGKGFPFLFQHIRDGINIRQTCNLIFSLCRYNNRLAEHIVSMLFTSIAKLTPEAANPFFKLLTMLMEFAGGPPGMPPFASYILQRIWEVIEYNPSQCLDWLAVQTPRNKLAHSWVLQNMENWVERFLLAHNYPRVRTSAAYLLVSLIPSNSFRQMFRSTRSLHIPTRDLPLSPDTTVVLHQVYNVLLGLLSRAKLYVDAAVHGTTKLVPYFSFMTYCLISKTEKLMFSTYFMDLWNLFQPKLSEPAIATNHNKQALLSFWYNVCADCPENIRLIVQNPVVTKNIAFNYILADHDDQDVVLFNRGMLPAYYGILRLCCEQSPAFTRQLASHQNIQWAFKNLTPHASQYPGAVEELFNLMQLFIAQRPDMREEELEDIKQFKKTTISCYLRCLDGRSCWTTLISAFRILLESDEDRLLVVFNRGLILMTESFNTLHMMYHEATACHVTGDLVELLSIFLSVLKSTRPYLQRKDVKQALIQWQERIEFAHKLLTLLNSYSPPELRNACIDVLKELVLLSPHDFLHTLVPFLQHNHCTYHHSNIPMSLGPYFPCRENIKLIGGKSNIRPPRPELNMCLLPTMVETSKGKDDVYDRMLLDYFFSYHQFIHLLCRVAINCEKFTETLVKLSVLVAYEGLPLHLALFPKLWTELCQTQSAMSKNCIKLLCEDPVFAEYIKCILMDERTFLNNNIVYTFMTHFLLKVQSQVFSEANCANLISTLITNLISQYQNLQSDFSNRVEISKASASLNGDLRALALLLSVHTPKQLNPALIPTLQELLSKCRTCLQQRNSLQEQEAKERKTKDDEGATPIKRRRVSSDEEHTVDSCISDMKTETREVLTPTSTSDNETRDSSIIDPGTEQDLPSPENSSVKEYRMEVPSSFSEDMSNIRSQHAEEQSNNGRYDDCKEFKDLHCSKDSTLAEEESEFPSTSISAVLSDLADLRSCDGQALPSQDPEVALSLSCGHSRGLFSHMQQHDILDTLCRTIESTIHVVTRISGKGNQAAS
Method in brief: (§1)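 HEK293T lysate, 495 µg per sample in Tris/CHAPS/IGEPAL buffer with protease inhibitors, was treated in triplicate with fragment at 200 µM or vehicle for 3 h and then with Biotin-Ahx-Ub-VS at 0.5 µM final for 1 h. Labelled DUBs were NeutrAvidin-enriched, digested with LysC and trypsin, and run by diaPASEF LC-MS/MS. Spectronaut label-free quantities were global-median-normalised, and values are average log2 fragment/vehicle ratios by unpaired t-test on proteins with ≥2 unique peptides.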

USP36 = target: T1, USP36 (UniProt Q9P275)
T1 sequence (whole entry): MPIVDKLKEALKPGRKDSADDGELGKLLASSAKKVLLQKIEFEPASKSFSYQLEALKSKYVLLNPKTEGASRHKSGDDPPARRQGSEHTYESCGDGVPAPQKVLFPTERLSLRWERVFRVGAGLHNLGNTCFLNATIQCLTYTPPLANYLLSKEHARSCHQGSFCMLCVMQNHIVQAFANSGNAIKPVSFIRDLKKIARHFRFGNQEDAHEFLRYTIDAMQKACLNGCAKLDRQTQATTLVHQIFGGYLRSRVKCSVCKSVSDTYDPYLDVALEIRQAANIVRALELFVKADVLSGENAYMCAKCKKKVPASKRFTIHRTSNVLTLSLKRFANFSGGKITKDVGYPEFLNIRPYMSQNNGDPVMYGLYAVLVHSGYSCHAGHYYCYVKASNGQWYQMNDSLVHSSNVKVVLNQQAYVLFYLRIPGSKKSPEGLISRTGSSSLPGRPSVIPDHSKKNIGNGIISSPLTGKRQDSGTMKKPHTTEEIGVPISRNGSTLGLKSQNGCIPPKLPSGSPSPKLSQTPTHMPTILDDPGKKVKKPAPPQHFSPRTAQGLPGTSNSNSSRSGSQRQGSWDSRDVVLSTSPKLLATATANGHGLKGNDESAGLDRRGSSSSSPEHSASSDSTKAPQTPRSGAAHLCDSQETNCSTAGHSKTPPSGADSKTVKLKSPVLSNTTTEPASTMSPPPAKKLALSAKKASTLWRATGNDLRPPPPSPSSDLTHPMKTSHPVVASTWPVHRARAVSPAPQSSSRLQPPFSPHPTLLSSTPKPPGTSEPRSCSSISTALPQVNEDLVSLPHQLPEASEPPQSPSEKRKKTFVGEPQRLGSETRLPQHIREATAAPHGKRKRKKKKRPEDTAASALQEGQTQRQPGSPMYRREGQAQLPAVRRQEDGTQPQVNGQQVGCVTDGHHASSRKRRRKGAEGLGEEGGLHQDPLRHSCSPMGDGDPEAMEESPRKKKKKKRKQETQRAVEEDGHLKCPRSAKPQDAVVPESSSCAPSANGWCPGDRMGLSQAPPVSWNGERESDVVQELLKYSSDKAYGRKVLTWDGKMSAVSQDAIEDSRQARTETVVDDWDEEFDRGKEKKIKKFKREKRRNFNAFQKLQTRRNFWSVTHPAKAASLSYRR
Method in brief: as §1

USP38 = target: T2, USP38 (UniProt Q8NB14)
T2 sequence (whole entry): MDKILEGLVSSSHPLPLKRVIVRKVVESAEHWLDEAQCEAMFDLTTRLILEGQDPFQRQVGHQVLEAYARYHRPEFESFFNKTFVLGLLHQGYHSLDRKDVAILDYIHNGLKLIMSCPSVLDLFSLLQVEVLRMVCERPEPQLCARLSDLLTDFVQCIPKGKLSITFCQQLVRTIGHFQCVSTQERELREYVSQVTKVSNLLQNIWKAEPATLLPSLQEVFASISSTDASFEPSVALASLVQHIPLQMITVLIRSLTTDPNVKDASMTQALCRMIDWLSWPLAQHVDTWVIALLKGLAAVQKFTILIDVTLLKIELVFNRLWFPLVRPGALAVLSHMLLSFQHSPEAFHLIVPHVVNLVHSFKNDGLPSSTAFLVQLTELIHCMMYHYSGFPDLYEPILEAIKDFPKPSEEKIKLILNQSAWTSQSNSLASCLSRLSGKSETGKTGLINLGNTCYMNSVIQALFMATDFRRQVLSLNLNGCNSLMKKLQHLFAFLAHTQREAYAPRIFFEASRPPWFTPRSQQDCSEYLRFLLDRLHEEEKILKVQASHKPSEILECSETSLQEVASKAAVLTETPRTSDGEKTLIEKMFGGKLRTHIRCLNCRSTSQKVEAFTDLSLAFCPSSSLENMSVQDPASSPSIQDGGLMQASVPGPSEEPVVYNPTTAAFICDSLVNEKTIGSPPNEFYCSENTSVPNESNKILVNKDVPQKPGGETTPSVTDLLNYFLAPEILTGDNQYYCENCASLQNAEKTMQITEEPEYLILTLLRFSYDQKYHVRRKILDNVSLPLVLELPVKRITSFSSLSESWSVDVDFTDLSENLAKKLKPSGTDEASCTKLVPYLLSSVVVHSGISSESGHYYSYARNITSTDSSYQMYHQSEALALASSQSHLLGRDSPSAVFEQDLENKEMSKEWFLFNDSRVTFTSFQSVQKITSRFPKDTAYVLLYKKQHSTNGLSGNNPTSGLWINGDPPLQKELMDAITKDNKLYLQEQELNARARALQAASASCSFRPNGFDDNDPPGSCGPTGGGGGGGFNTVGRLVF
Method in brief: as §1

USP39 = target: T3, USP39 (UniProt Q53GS9)
T3 sequence (whole entry): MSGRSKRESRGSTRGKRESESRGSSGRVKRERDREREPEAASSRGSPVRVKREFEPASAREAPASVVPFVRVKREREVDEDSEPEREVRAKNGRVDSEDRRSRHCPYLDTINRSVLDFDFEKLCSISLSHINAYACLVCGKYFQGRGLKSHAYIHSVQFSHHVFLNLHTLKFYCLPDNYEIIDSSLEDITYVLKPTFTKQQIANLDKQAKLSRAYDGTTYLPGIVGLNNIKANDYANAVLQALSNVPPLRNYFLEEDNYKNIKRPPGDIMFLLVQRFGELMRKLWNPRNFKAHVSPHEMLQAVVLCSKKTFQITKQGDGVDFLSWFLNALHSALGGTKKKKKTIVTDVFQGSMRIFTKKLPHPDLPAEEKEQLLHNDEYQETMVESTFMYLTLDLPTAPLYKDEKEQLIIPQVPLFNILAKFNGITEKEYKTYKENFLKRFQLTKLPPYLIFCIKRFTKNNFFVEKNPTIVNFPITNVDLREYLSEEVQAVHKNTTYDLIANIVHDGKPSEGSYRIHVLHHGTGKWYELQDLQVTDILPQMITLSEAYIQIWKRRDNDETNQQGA
Method in brief: as §1

USP4 = target: T4, USP4 (UniProt Q13107)
T4 sequence (whole entry): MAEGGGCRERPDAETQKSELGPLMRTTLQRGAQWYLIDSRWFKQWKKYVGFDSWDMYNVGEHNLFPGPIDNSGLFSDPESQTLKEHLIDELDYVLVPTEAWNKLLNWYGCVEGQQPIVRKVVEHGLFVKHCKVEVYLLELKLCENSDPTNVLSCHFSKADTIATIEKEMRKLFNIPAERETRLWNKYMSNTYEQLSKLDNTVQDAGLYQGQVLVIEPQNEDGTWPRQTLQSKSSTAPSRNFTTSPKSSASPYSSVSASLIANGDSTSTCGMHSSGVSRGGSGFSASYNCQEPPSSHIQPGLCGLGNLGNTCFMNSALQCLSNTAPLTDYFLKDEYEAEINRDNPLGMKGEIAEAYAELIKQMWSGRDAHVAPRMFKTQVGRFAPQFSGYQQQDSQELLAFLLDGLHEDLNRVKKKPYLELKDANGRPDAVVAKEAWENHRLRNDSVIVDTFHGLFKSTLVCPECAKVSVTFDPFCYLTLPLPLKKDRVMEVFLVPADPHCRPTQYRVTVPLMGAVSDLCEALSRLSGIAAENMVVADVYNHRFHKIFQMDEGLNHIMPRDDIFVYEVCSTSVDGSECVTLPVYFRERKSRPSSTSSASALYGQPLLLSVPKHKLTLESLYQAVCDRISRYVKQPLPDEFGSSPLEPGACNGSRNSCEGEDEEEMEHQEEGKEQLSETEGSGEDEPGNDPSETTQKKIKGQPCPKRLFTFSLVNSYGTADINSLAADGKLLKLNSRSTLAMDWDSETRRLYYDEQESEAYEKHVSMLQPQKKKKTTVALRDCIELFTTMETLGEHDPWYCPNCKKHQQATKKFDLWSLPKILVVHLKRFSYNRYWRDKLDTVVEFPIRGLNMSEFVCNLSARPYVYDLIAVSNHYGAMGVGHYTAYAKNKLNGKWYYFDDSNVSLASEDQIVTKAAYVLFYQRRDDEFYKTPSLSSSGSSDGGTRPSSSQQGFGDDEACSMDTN
Method in brief: as §1

Measured: log2 ratio of Biotin-Ahx-Ub-VS probe labelling

CC(NC(=O)CCl)c1csc(-c2ccccc2)n1.Cl (stereo not given)
inactive: USP34 -0.477 | USP36 -0.276 | USP38 -0.266 | USP39 0.0283 | USP4 -0.166
